Measured values: the supplement of paper PMC6555819

The sequences below were run on PPARg DBDmut IVT, anti-PPARg (DBD mutation: PPARg1 K132A/R137A, NR concentration 270 nM) (assay: PBM binding z-score (relative to random genomic background probes); higher = stronger binding; sequences stand for … in GC…GCGATTGACAGCGTAGAATGAAGG).
Procedure, shortened: (§1)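 Custom Agilent 4×180K protein-binding microarrays carried double-stranded probes, each with a 34-nt variable region. These regions held direct-repeat seeds, single-nucleotide variants, half-site ablations and random human genomic background sequences. Ligand-free nuclear receptor dimers were incubated on the arrays for 1 h, antibodies against each partner (one per run) detected binding, and scanned fluorescence was regression-normalized. Binding z-scores take the random background probes as reference.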
For GATACAGGGTCAAGGCGAGAGTACGCGTATTGAT, the PBM binding z-score was 0.177.
Sequence CCTCACGGGTCACGAGGTTATAGCACGACGAGCG has a PBM binding z-score of -0.0554.
With ATCTCTAGGTAAAGATAGTTCAGTGATTGCAAAT the PBM binding z-score was 1.85.
In the case of TCACCAAGGTGAAGGTCGTTGATCCCTCTGTAGA, the PBM binding z-score is reported as 0.105.
In the case of GCTGCTGGGTCAACTGATGGTCAGCTAAAGCTCG, the PBM binding z-score is reported as -0.337.
For TCTTCTAGATCAACAGGAGGTTAAGAAAGATCGA, the PBM binding z-score was 1.8.
TCATATAGGTATACAGGTGAAAGTCCGTAAGTTA was tested, and the PBM binding z-score was 1.54.
In the case of CCTGCTAGGTCGATGGTCAGCTAAAGCAGCTCGC, the PBM binding z-score is reported as -0.626.
GCTAGCAGGCAATTTGGGTCACTCAATGACGGGC gave a PBM binding z-score of -1.09.
For CGTCCAAGGTCAGAAAGGTCAGTGAATGCCGAGT, the PBM binding z-score was -0.0818.
Work on AGAATGACGTTATTAAGATCAGGGAATTGCGGTC yielded a PBM binding z-score of 0.222.
CCGACTGGGGCATAAGGTTACCTTAAGCCAGCCC showed a PBM binding z-score of -1.61.
Work on ACTTACGGGTGAACGAGGTTATAGCACGCGTATA yielded a PBM binding z-score of 1.4.
AGAATTAGGTTATTAAGATCAGGGAATTGCGGTC was tested, and the PBM binding z-score was 1.27.
Work on GATACAGGGTCAAGGACAGAGTACGCGTATTGAT yielded a PBM binding z-score of 0.618.
With ATCGAAAGGTCGACGAGGCGAGTATACACCGTTT the PBM binding z-score was 1.13.
TGAATGAGGTTATAGATCAGGGAACGTGGCGTCG was tested, and the PBM binding z-score was 0.361.
For CCTAGCCGGCCAGGGTCACTCAAGCATTTCGCTT, the PBM binding z-score was -1.69.
CCTACTGGGCCAACGTCATTGATCAGTCAAAGCA was tested, and the PBM binding z-score was -0.52.
With GCTAGTTGCTCAGTAAAAGGTCACACACCGGTCG the PBM binding z-score was 0.0665.
In the case of TCTTGTAGATCAGCGGGTTAAGAAAGCTGGCCAA, the PBM binding z-score is reported as 0.232.
For ACTAGCTGGCCAAGTTTGGGTCACTCAAACAAAG, the PBM binding z-score was -0.239.
In the case of TCTAGTTGGTCAAAGGTCAGACACTCGAAATGCG, the PBM binding z-score is reported as 0.417.
For ACTAGCAGGCCAAGTTCGGGTCACTCAAACAAAG, the PBM binding z-score was -1.
Work on CGTCCAAGGTCAATGCTAGTTCAGTGAAAGCATT yielded a PBM binding z-score of 0.145.
CAGTCTAGGTCAGGGCCAGTATAGGAGGAACGTT was tested, and the PBM binding z-score was -0.134.
In the case of TCGAGTAGGTTACCAATGGGGCATTCAACTTTCT, the PBM binding z-score is reported as -0.457.
Work on TGAGTGAGGTTAAAGATCAGGGAACGTGGCGTCG yielded a PBM binding z-score of 0.826.
AGAAGGAGGTTACCAAAGATCAGGGAAACGCTTG was tested, and the PBM binding z-score was 0.604.
GCTAGTAGGCCATTTGGGTCACTCAATGACGGGC was tested, and the PBM binding z-score was -0.997.
Sequence ACAGACAGGTGATGAAGGTCACTCAGGCTATCAT has a PBM binding z-score of 0.177.
ACTTACGGGTCAACCAGGTTATAGCACGCGTATA gave a PBM binding z-score of 2.39.
In the case of TCTTGAAGATCAAGCAGGTTAAGAAAGCCTGAGT, the PBM binding z-score is reported as -0.888.
In the case of TGAATGGGGTTATAAGATCAGGGAACGTTGCAAA, the PBM binding z-score is reported as 1.59.
With ATATGTAGGTTATCTGGTCATTCAGTTTGCGCAT the PBM binding z-score was 3.41.
With ACTAGCAGGCCAAGTTTGAGTCACTCAAACAAAG the PBM binding z-score was 0.262.
CCTCCTGGGCCATTCAGAGGTCATTGATCATATG showed a PBM binding z-score of -1.05.
With CCTAGCAGGACAATCTGGGTCACTCAAGGCTTGA the PBM binding z-score was -0.424.
TCATATAGGTAATACAGGTGAAAGTAGGCATCTA showed a PBM binding z-score of 1.73.
CGTCACAGTTCAACTAAGGTAACGTAAAGCACGC gave a PBM binding z-score of 1.1.

What follows are sequences tested on PPARg homodimer (NR concentration 180 nM) in the same assay as above.
Procedure, shortened: as §1
GATACAGGGTCAAGGCGAGAGTACGCGTATTGAT was tested, and the PBM binding z-score was 3.25.
In the case of CCTCACGGGTCACGAGGTTATAGCACGACGAGCG, the PBM binding z-score is reported as 3.5.
Sequence ATCTCTAGGTAAAGATAGTTCAGTGATTGCAAAT has a PBM binding z-score of 1.19.
Sequence TCACCAAGGTGAAGGTCGTTGATCCCTCTGTAGA has a PBM binding z-score of -0.15.
With GCTGCTGGGTCAACTGATGGTCAGCTAAAGCTCG the PBM binding z-score was 1.55.
Work on TCTTCTAGATCAACAGGAGGTTAAGAAAGATCGA yielded a PBM binding z-score of 0.382.
For TCATATAGGTATACAGGTGAAAGTCCGTAAGTTA, the PBM binding z-score was 1.33.
Sequence CCTGCTAGGTCGATGGTCAGCTAAAGCAGCTCGC has a PBM binding z-score of -0.348.
Work on GCTAGCAGGCAATTTGGGTCACTCAATGACGGGC yielded a PBM binding z-score of -0.111.
CGTCCAAGGTCAGAAAGGTCAGTGAATGCCGAGT was tested, and the PBM binding z-score was 3.94.
For AGAATGACGTTATTAAGATCAGGGAATTGCGGTC, the PBM binding z-score was -0.803.
CCGACTGGGGCATAAGGTTACCTTAAGCCAGCCC showed a PBM binding z-score of 0.545.
In the case of ACTTACGGGTGAACGAGGTTATAGCACGCGTATA, the PBM binding z-score is reported as 0.965.
For AGAATTAGGTTATTAAGATCAGGGAATTGCGGTC, the PBM binding z-score was 1.3.
GATACAGGGTCAAGGACAGAGTACGCGTATTGAT showed a PBM binding z-score of 2.51.
With ATCGAAAGGTCGACGAGGCGAGTATACACCGTTT the PBM binding z-score was 1.44.
In the case of TGAATGAGGTTATAGATCAGGGAACGTGGCGTCG, the PBM binding z-score is reported as 1.11.
With CCTAGCCGGCCAGGGTCACTCAAGCATTTCGCTT the PBM binding z-score was 0.756.
Work on CCTACTGGGCCAACGTCATTGATCAGTCAAAGCA yielded a PBM binding z-score of 0.534.
GCTAGTTGCTCAGTAAAAGGTCACACACCGGTCG showed a PBM binding z-score of 2.95.
TCTTGTAGATCAGCGGGTTAAGAAAGCTGGCCAA showed a PBM binding z-score of 0.0922.
In the case of ACTAGCTGGCCAAGTTTGGGTCACTCAAACAAAG, the PBM binding z-score is reported as -0.138.
TCTAGTTGGTCAAAGGTCAGACACTCGAAATGCG was tested, and the PBM binding z-score was 4.36.
In the case of ACTAGCAGGCCAAGTTCGGGTCACTCAAACAAAG, the PBM binding z-score is reported as 1.34.
Work on CGTCCAAGGTCAATGCTAGTTCAGTGAAAGCATT yielded a PBM binding z-score of 3.77.
CAGTCTAGGTCAGGGCCAGTATAGGAGGAACGTT showed a PBM binding z-score of 1.53.
In the case of TCGAGTAGGTTACCAATGGGGCATTCAACTTTCT, the PBM binding z-score is reported as 0.301.
TGAGTGAGGTTAAAGATCAGGGAACGTGGCGTCG showed a PBM binding z-score of 1.29.
With AGAAGGAGGTTACCAAAGATCAGGGAAACGCTTG the PBM binding z-score was 0.719.
Sequence GCTAGTAGGCCATTTGGGTCACTCAATGACGGGC has a PBM binding z-score of 0.311.
ACAGACAGGTGATGAAGGTCACTCAGGCTATCAT showed a PBM binding z-score of 2.08.
ACTTACGGGTCAACCAGGTTATAGCACGCGTATA showed a PBM binding z-score of 4.29.
TCTTGAAGATCAAGCAGGTTAAGAAAGCCTGAGT showed a PBM binding z-score of -0.603.
Sequence TGAATGGGGTTATAAGATCAGGGAACGTTGCAAA has a PBM binding z-score of 2.39.
With ATATGTAGGTTATCTGGTCATTCAGTTTGCGCAT the PBM binding z-score was 2.41.
ACTAGCAGGCCAAGTTTGAGTCACTCAAACAAAG showed a PBM binding z-score of -0.297.
CCTCCTGGGCCATTCAGAGGTCATTGATCATATG was tested, and the PBM binding z-score was 2.13.
In the case of CCTAGCAGGACAATCTGGGTCACTCAAGGCTTGA, the PBM binding z-score is reported as 0.6.
TCATATAGGTAATACAGGTGAAAGTAGGCATCTA was tested, and the PBM binding z-score was 1.39.
CGTCACAGTTCAACTAAGGTAACGTAAAGCACGC gave a PBM binding z-score of 1.58.
